The source of these data is ChEMBL document CHEMBL4513141, “CO-ADD screening of NIH (USA) - Clinical Collection” (2021).

Entries with a potency or affinity are not part of this list.

One test relates to Staphylococcus aureus. Particulars: Concentration 20 uM; ASSAY_TEST Inhibition of Bacterial Growth; detection method Absorption (OD600); MEDIA CAMHB; plate type 384well; NBS; CORNING #3640; time 18 hr.
Another test relates to Escherichia coli. As to conditions: Concentration 20 uM; ASSAY_TEST Inhibition of Bacterial Growth; detection method Absorption (OD600); MEDIA CAMHB; plate type 384well; NBS; CORNING #3640; time 18 hr.

Turning to `NS(=O)(=O)c1cc2c(cc1C(F)(F)F)NCNS2(=O)=O` [HYDROFLUMETHIAZIDE], the Inhibition is 14.86% with Staphylococcus aureus and 7.25% in the test with Escherichia coli. For `Br.CN(C)CCCC1(c2ccc(F)cc2)OCc2cc(C#N)ccc21` (centres undefined) [CITALOPRAM HYDROBROMIDE], in that order: 3.11% and -2.5%. Regarding `COC(=O)C1=C(C)NC(C)=C(C(=O)OCC(C)C)C1c1ccccc1[N+](=O)[O-]` (centres undefined) [NISOLDIPINE], the Inhibition with Staphylococcus aureus came out at 10.19%; in the test on Escherichia coli, 14.24%. In the case of `CN(C)c1nc(N(C)C)nc(N(C)C)n1` [ALTRETAMINE], the Inhibition with Staphylococcus aureus was 15.78%; with Escherichia coli, -2.16%. For `CCOC(=O)[C@@H](CCc1ccccc1)N[C@@H](C)C(=O)N1CCC[C@H]1C(=O)O.O=C(O)/C=C\C(=O)O`, in that order: 8.37% and -3.24%.

With `C[C@]12CCC(=O)C=C1CC[C@@H]1[C@@H]2[C@@H](O)C[C@@]2(C)[C@H]1CC[C@]2(O)C(=O)COC(=O)CCC(=O)O` [HYDROCORTISONE HEMISUCCINATE ANHYDROUS], the Inhibition in the test with Staphylococcus aureus is recorded as -27.4%; in the test on Escherichia coli, 4.71%. Turning to `CC(C(O)c1ccc(O)cc1)N1CCC(Cc2ccccc2)CC1.O.O=C(O)C(O)C(O)C(=O)O` (centres undefined), the results for the Inhibition in the test on Staphylococcus aureus and in the test on Escherichia coli were 9.87% and -1.84%, respectively.

For `Cc1nc(=O)c2cc(CN(C)c3ccc(C(=O)N[C@@H](CCC(=O)O)C(=O)O)s3)ccc2[nH]1` [RALTITREXED], the Inhibition was found to be 9.09% in the test with Staphylococcus aureus and 2.78% in the test with Escherichia coli. As for `CNCC(O)c1ccc(O)c(O)c1` (centres undefined) [RACEPINEPHRINE], the Inhibition is listed as 9.77% with Staphylococcus aureus and 2.6% with Escherichia coli.

As to `C=C(CC)C(=O)c1ccc(OCC(=O)O)c(Cl)c1Cl` [ETHACRYNIC ACID], the figures for the Inhibition with Staphylococcus aureus and in the test on Escherichia coli were 39.53% and 0.95%, respectively. Take `Nc1ccn([C@H]2CC[C@@H](CO)O2)c(=O)n1` [ZALCITABINE]: the values for the Inhibition with Staphylococcus aureus and with Escherichia coli were 4.24% and -9.44%, respectively. For the compound `CCCc1nc2c(C)cc(-c3nc4ccccc4n3C)cc2n1Cc1ccc(-c2ccccc2C(=O)O)cc1`, the Inhibition stood at 33.03% in the test on Staphylococcus aureus and 4.91% in the test with Escherichia coli. In the same order, the values of `CC(N)(Cc1ccc(O)c(O)c1)C(=O)O` (stereo not drawn) [METHYLDOPA (RACEMIC)] are -29.5% and 7.2%. In the same order, the values of `COc1cc2c(cc1OC)C(=O)C(CC1CCN(Cc3ccccc3)CC1)C2.Cl` (centres undefined) [DONEPEZIL HYDROCHLORIDE] are 12.57% and -6.95%. `CCC(C)(C)C(=O)O[C@H]1C[C@@H](C)C=C2C=C[C@H](C)[C@H](CC[C@@H]3C[C@@H](O)CC(=O)O3)[C@H]21` [SIMVASTATIN]: the Inhibition in the test with Escherichia coli came out at 6.01%. For the compound `CCCc1nc(C)c2c(O)nc(-c3cc(S(=O)(=O)N4CCN(CC)CC4)ccc3OCC)nn12.O=C(O)CC(O)(CC(=O)O)C(=O)O`, the Inhibition with Staphylococcus aureus is 14.18%; in the test on Escherichia coli it was -4.2%. In the same order, the values of `CC(Oc1c(Cl)cccc1Cl)C1=NCCN1.Cl` (centres undefined) [LOFEXIDINE HYDROCHLORIDE] are 7.96% and 0.12%.

Turning to `C#C[C@]1(O)CC[C@H]2[C@@H]3CCC4=CC(=O)CC[C@@H]4[C@H]3CC[C@@]21CC` [LEVONORGESTREL], the Inhibition came out at 8.4% in the test on Staphylococcus aureus and 3.88% with Escherichia coli.

Turning to `Nc1nnc(-c2cccc(Cl)c2Cl)c(N)n1` [LAMOTRIGINE], the Inhibition in the test on Staphylococcus aureus is recorded as 8.71%; in the test on Escherichia coli, 4.49%. In the same order, the values of `CC(=O)O.CC(C)C[C@H](NC(=O)[C@@H](COC(C)(C)C)NC(=O)[C@H](Cc1ccc(O)cc1)NC(=O)[C@H](CO)NC(=O)[C@H](Cc1c[nH]c2ccccc12)NC(=O)[C@H](Cc1c[nH]cn1)NC(=O)[C@H]1CCC(=O)N1)C(=O)N[C@H](CCCNC(=N)N)C(=O)N1CCC[C@@H]1C(=O)NNC(N)=O` are 9.86% and 5.78%.

Take `CCOC(=O)OC(C)OC1=C(C(=O)Nc2ccccn2)N(C)S(=O)(=O)c2ccccc21` (centres undefined) [AMPIROXICAM]: the Inhibition with Staphylococcus aureus is reported as 16.07%; with Escherichia coli, -0.97%. In the same order, the values of `Cc1ccc(Cl)c(Nc2ccccc2C(=O)[O-])c1Cl.O.[Na+]` [MECLOFENAMATE SODIUM] are 27.36% and 2.5%. As to `CCCCCCCCCCC[C@@H](C[C@@H]1OC(=O)[C@H]1CCCCCC)OC(=O)[C@H](CC(C)C)NC=O` [ORLISTAT], the Inhibition is 11.59% in the test on Staphylococcus aureus and -4.78% in the test on Escherichia coli.

In the case of `Br.Br.O=C1CC2(CCCC2)CC(=O)N1CCNCC1COc2ccccc2O1` (centres undefined), the results for the Inhibition in the test with Staphylococcus aureus and in the test on Escherichia coli were 17.36% and 6.1%, respectively. For `CN1CCN(CCCN2c3ccccc3Sc3ccc(Cl)cc32)CC1.O=C(O)/C=C\C(=O)O.O=C(O)/C=C\C(=O)O` [PROCHLORPERAZINE MALEATE], the values for the Inhibition in the test with Staphylococcus aureus and with Escherichia coli were 13.38% and 1.77%, respectively.

One may read the Inhibition as the relative decrease from the control value, in per cent.
